Reference: ChEMBL document CHEMBL3988442, “University of Dundee, Small-Polar-MMV Screening Library” (2021)

What follows are molecules tested against T1, Aspartate--tRNA(Asp/Asn) ligase (Mycobacterium tuberculosis (strain ATCC 25618 / H37Rv)) (UniProt P9WFW3) (assay: Assay for Asp RNA synthetase-1 from Mycobacterium tuberculosis). Details: 30 µM.
T1 sequence (whole entry): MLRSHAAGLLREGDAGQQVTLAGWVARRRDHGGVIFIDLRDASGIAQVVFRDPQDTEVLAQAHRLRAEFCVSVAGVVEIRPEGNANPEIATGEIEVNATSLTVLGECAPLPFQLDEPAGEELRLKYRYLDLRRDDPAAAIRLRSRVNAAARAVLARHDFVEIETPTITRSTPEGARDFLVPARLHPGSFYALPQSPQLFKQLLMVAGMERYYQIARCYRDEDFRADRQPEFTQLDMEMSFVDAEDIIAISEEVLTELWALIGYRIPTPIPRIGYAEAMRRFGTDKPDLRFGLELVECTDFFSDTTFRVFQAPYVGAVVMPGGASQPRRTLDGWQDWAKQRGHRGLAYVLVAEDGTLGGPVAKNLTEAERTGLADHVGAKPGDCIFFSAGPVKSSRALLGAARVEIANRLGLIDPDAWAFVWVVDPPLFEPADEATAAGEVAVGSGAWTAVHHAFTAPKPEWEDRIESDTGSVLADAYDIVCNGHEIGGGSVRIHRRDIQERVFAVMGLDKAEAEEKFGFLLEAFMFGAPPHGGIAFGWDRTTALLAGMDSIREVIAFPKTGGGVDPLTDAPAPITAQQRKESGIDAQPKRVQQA
Assay type: functional
Parameters: scale not given: direction of the effect not stated beside the values
With `CN(C)C(=O)CC1CC2(CCN(c3ncccn3)CC2)c2ccccc21` (stereo not given) the Percent Effect was 2.97%. Work on `Clc1ccc(OCCCN2CCN(c3cnccn3)CC2)cc1` yielded a Percent Effect of 1.06%. `Cc1nc(CN2CCC3(CCCN(Cc4cnn(C)c4)C3)C2=O)cs1` (stereo not given) showed a Percent Effect of -3.23%. `Cc1ccsc1C(=O)N1C[C@@H]2CN(Cc3ccoc3)CCO[C@@H]2C1` was tested, and the Percent Effect was -1.39%. `Clc1ccc(OCCN2CCN(CCn3cncn3)CC2)cc1` was tested, and the Percent Effect was -1.39%. Work on `CC(C)NC(=O)CS(=O)(=O)Cc1cc(Cl)c2c(c1)OCCO2` yielded a Percent Effect of -0.2%. With `CCCn1nc2c(cc1=O)CN(Cc1nc(CCOC)no1)CC2` the Percent Effect was 16.9%. `CCS(=O)(=O)N1CCC2(CCC2NC(=O)c2ccn(C)c2)CC1` (stereo not given) was tested, and the Percent Effect was 1.6%. `CN(Cc1cnn(C)c1)C(=O)Cn1c(CS(C)(=O)=O)nc2ccccc21` was tested, and the Percent Effect was -0.869%. With `OCCn1cc(CN2CCN(CCOc3ccccc3F)CC2)cn1` the Percent Effect was -0.699%. For `c1cc(-c2noc(CN3CCn4c(nnc4C4CC4)C3)n2)co1`, the Percent Effect was -0.544%. `CC(=O)N1CCN([C@@H]2CC[C@@H](NC(=O)c3cncc(C)c3)[C@H]2O)CC1` showed a Percent Effect of -1.5%. In the case of `Cc1cc(N2CCN(C(=O)c3cc(Cl)c[nH]3)CC2)nc(N)n1`, the Percent Effect is reported as 3.4%. `Cn1cc(CNCCn2cccn2)c(-c2cccnc2)n1` was tested, and the Percent Effect was 1.65%. For `CC(C)(C)c1nnc(CN2CCOC(Cn3cccn3)C2)o1` (stereo not given), the Percent Effect was -6.74%. In the case of `COc1ccc(C2CC(=O)Nc3c2cnn3C)cc1` (stereo not given), the Percent Effect is reported as -0.607%. `CN1CCCC1CNC(=O)CCCOc1ccc(F)cc1` (stereo not given) showed a Percent Effect of -1.43%. `Cc1csc(N2CCCN(C(=O)C(C)n3ccnc3)CC2)n1` (stereo not given) was tested, and the Percent Effect was 1.2%. `CC(=O)N1CCC2(CC1)COCCN2Cc1ccc(F)cc1` gave a Percent Effect of -4.11%. For `Cc1ccc(N2CCN(C(=O)COc3ccccc3)CC2)nn1`, the Percent Effect was -1.15%. `Cc1cccc(N2CCN(CCNC(=O)C(C)n3cncn3)CC2)c1` (stereo not given) was tested, and the Percent Effect was 2.75%. In the case of `Cc1nc(C)n(CC2CCCN(CCC(=O)N3CCCCC3)C2)n1` (stereo not given), the Percent Effect is reported as -1.61%. In the case of `O=C(NCCNc1ncccn1)N(Cc1ccc(F)cc1F)C1CC1`, the Percent Effect is reported as -3.51%. In the case of `Cn1cc(CN2C[C@@H]3COC[C@]3(C(=O)NCc3ccccn3)C2)cn1`, the Percent Effect is reported as 3.06%. Work on `O=C(c1nc(COc2ccc3c(c2)OCO3)no1)N1CCCC1` yielded a Percent Effect of 6.21%. In the case of `COCc1nc(C(=O)N2CCCC(n3cccn3)C2)cs1` (stereo not given), the Percent Effect is reported as -1.71%. Work on `CC(NCc1ccccc1Br)c1ccc2[nH]c(=O)[nH]c2c1` (stereo not given) yielded a Percent Effect of 5.02%. `NC(=O)c1cc(C2CCCN(CCc3ccccn3)C2)n[nH]1` (stereo not given) showed a Percent Effect of -0.833%. In the case of `CC(C)c1nc(C2CCCN2CC(=O)Nc2ccc(Cl)cn2)no1` (stereo not given), the Percent Effect is reported as -6.33%. With `COCC(NC(=O)c1cc[nH]n1)c1cccc(C(F)(F)F)c1` (stereo not given) the Percent Effect was -7.45%. Work on `Cc1ccc(-c2ncc(C(=O)NCCS(N)(=O)=O)s2)c(C)c1` yielded a Percent Effect of 1.7%. `CC(C)(C)c1nnc(CN2CCOC(Cn3cncn3)C2)o1` (stereo not given) showed a Percent Effect of 0.0111%. `Cc1cnn(CC2CN(CCc3ccncc3)CCO2)c1` (stereo not given) showed a Percent Effect of 8.62%. For `O=C(NCC(=O)N1CCCCC1)c1ccoc1`, the Percent Effect was 6.71%. In the case of `Cc1cccc(CN2C[C@@H]3CN(C(=O)c4ccsc4)C[C@@H]3C2=O)c1`, the Percent Effect is reported as 2.59%. `Cc1ccccc1CS(=O)(=O)CC(=O)NCc1ccccc1F` gave a Percent Effect of 7.37%. Molecule `CN(C)c1cc(CNC(=O)c2cn(-c3ccc(F)cc3)nn2)ccn1` has a Percent Effect of 1.09%. With `COc1ccc(C(=O)N(Cc2cnn(C)c2)C(C)C)cc1Br` the Percent Effect was -1.07%. `Cn1cc(CN2CCc3nc(-c4ccccn4)nc(O)c3C2)cn1` showed a Percent Effect of -5.28%. Work on `COC[C@H]1CCC[C@]12CN(CCc1ccccc1)CCO2` yielded a Percent Effect of -1.02%.

These molecules were tested against Shiga toxin 2 (Escherichia coli O157:H7) (UniProt P09385+P09386) (assay: E. coli 0.157:H7 Shiga Toxin SOP - stx2 screening assay). Details: 30 µM.
Assay type: functional
Parameters: scale not given: direction of the effect not stated beside the values
In the case of `CN(C)C(=O)CC1CC2(CCN(c3ncccn3)CC2)c2ccccc21` (stereo not given), the Percent Effect is reported as -6.02%. With `Clc1ccc(OCCCN2CCN(c3cnccn3)CC2)cc1` the Percent Effect was -6.97%. `Cc1nc(CN2CCC3(CCCN(Cc4cnn(C)c4)C3)C2=O)cs1` (stereo not given) gave a Percent Effect of -23.7%. In the case of `Cc1ccsc1C(=O)N1C[C@@H]2CN(Cc3ccoc3)CCO[C@@H]2C1`, the Percent Effect is reported as -11.7%. For `Clc1ccc(OCCN2CCN(CCn3cncn3)CC2)cc1`, the Percent Effect was -23.5%. `CC(C)NC(=O)CS(=O)(=O)Cc1cc(Cl)c2c(c1)OCCO2` was tested, and the Percent Effect was -1.92%. Molecule `CCCn1nc2c(cc1=O)CN(Cc1nc(CCOC)no1)CC2` has a Percent Effect of -17.7%. For `CCS(=O)(=O)N1CCC2(CCC2NC(=O)c2ccn(C)c2)CC1` (stereo not given), the Percent Effect was 9%. With `CN(Cc1cnn(C)c1)C(=O)Cn1c(CS(C)(=O)=O)nc2ccccc21` the Percent Effect was 1.77%. For `OCCn1cc(CN2CCN(CCOc3ccccc3F)CC2)cn1`, the Percent Effect was 24.4%. With `c1cc(-c2noc(CN3CCn4c(nnc4C4CC4)C3)n2)co1` the Percent Effect was 0.987%. Molecule `CC(=O)N1CCN([C@@H]2CC[C@@H](NC(=O)c3cncc(C)c3)[C@H]2O)CC1` has a Percent Effect of -14%. `Cc1cc(N2CCN(C(=O)c3cc(Cl)c[nH]3)CC2)nc(N)n1` showed a Percent Effect of -96.7%. With `Cn1cc(CNCCn2cccn2)c(-c2cccnc2)n1` the Percent Effect was -0.247%. Work on `CC(C)(C)c1nnc(CN2CCOC(Cn3cccn3)C2)o1` (stereo not given) yielded a Percent Effect of -2.05%. In the case of `COc1ccc(C2CC(=O)Nc3c2cnn3C)cc1` (stereo not given), the Percent Effect is reported as -21.4%. With `CN1CCCC1CNC(=O)CCCOc1ccc(F)cc1` (stereo not given) the Percent Effect was 1.57%. Molecule `Cc1csc(N2CCCN(C(=O)C(C)n3ccnc3)CC2)n1` (stereo not given) has a Percent Effect of -6.32%. Molecule `CC(=O)N1CCC2(CC1)COCCN2Cc1ccc(F)cc1` has a Percent Effect of -2.06%. Work on `Cc1ccc(N2CCN(C(=O)COc3ccccc3)CC2)nn1` yielded a Percent Effect of -66.5%. Molecule `Cc1cccc(N2CCN(CCNC(=O)C(C)n3cncn3)CC2)c1` (stereo not given) has a Percent Effect of 15.6%. `Cc1nc(C)n(CC2CCCN(CCC(=O)N3CCCCC3)C2)n1` (stereo not given) was tested, and the Percent Effect was 13.6%. Molecule `O=C(NCCNc1ncccn1)N(Cc1ccc(F)cc1F)C1CC1` has a Percent Effect of 12.1%. With `Cn1cc(CN2C[C@@H]3COC[C@]3(C(=O)NCc3ccccn3)C2)cn1` the Percent Effect was -15%. `O=C(c1nc(COc2ccc3c(c2)OCO3)no1)N1CCCC1` was tested, and the Percent Effect was -63.7%. In the case of `COCc1nc(C(=O)N2CCCC(n3cccn3)C2)cs1` (stereo not given), the Percent Effect is reported as -22.6%. Molecule `CC(NCc1ccccc1Br)c1ccc2[nH]c(=O)[nH]c2c1` (stereo not given) has a Percent Effect of -5.76%. Molecule `NC(=O)c1cc(C2CCCN(CCc3ccccn3)C2)n[nH]1` (stereo not given) has a Percent Effect of -5.89%. For `CC(C)c1nc(C2CCCN2CC(=O)Nc2ccc(Cl)cn2)no1` (stereo not given), the Percent Effect was 9.53%. `COCC(NC(=O)c1cc[nH]n1)c1cccc(C(F)(F)F)c1` (stereo not given) showed a Percent Effect of -7.89%. Work on `Cc1ccc(-c2ncc(C(=O)NCCS(N)(=O)=O)s2)c(C)c1` yielded a Percent Effect of 18.5%. `CC(C)(C)c1nnc(CN2CCOC(Cn3cncn3)C2)o1` (stereo not given) was tested, and the Percent Effect was 8.96%. For `Cc1cnn(CC2CN(CCc3ccncc3)CCO2)c1` (stereo not given), the Percent Effect was -2.69%. `O=C(NCC(=O)N1CCCCC1)c1ccoc1` was tested, and the Percent Effect was -16.3%. `Cc1cccc(CN2C[C@@H]3CN(C(=O)c4ccsc4)C[C@@H]3C2=O)c1` showed a Percent Effect of -27.2%. Molecule `Cc1ccccc1CS(=O)(=O)CC(=O)NCc1ccccc1F` has a Percent Effect of 10.5%. In the case of `CN(C)c1cc(CNC(=O)c2cn(-c3ccc(F)cc3)nn2)ccn1`, the Percent Effect is reported as 6.86%. With `COc1ccc(C(=O)N(Cc2cnn(C)c2)C(C)C)cc1Br` the Percent Effect was 5.59%. `Cn1cc(CN2CCc3nc(-c4ccccn4)nc(O)c3C2)cn1` gave a Percent Effect of -24.6%. In the case of `COC[C@H]1CCC[C@]12CN(CCc1ccccc1)CCO2`, the Percent Effect is reported as -22%.
